This note sets out measurements from PubChem BioAssay (EPA / NIEHS).

Structures are written as SMILES. Where “and” joins values, the source holds several entries; their conditions need not be identical. Equal values may be shown once. The source holds several records for some structures; these can differ, active in one and inactive in another. Calls of active or inactive are those of the source. The calls were made as follows: active = hit-call score of the fitted dose curve at least 0.9, where 1 is the maximum; inactive = score below 0.9.

Read-out in this assay: TIMP metallopeptidase inhibitor 2 (TIMP2), TIMP2 (gene 7077)
The assay is described as follows: BSK_KF3CT_TIMP2: BioMAP Diversity Plus: KF3CT Assay for TIMP metallopeptidase inhibitor 2 (TIMP2) Biomarker Activity (AID 2283071). The settings on record: primary human keratinocytes with fibroblasts; actives raise or lower the signal. As to the method: BSK_KF3CT is a cell-based, multiplexed-readout assay that uses keratinocytes and foreskin fibroblasts, a human skin primary cell co-culture, with measurements taken at 24 hours after chemical dosing in a 96-well plate.BSK_KF3CT_TIMP2 is an assay component measured in the BSK_KF3CT assay. It measures TIMP-2 antibody related to regulation of gene expression using ELISA technology.Data from the assay component BSK_KF3CT_TIMP2 was analyzed into 1 assay endpoint. This assay endpoint, BSK_KF3CT_TIMP2, was analyzed with bidirectional fitting relative to DMSO as the negative control and baseline of activity. Using a type of binding reporter, gain or loss-of-signal activity can be used to understand changes in the signaling as they relate to the gene TIMP2. Furthermore, this assay endpoint can be referred to as a primary readout, because this assay has produced multiple assay endpoints where this one serves a signaling function. To generalize the intended target to other relatable targets, this assay endpoint is annotated to the protease inhibitor intended target family, where the subfamily is metalloproteinase inhibitor.
The levels of cell surface (or secreted, indicated by the prefix "s") biomarker endpoints were measured by ELISA. Overt cytotoxicity to cells in confluent adherent cultures (all systems other than the BT system) was assessed by measuring total protein levels using sulforhodamine B (SRB) staining in parallel cultures at the time of biomarker measurements, indicated as SRB endpoints. For proliferation assays for adherent cell types, individual cell types are cultured at sub-confluence and relative cell numbers quantified by SRB staining at time points optimized for each system (48 h: 3C and CASM3C systems; 72 h: BT and HDF3CGF systems; 96 h: SAg system). SRB was performed by staining cells with 0.1% SRB after fixation with 10% TCA and reading wells at 560 nm.Viability and proliferation of PBMC (T cells) was quantified by Alamar Blue reduction for the SAg and BT systems. For PBMC viability (referred to as PBMC Cytotoxicity within the assay endpoint names), cells were plated (75,000/well in a 96-well plate) and then chemical samples added for 1 h before addition of activators, SEB and TSST-1 (20 ng/mL final concentration each). Cells were incubated for 90 h. Then, Alamar Blue (20 uL/well) (Invitrogen, Cat DAL1100) was added for 6 h, and the plates were read with a fluorescence microplate reader at 546/580 nm (excitation/emission). For PBMC proliferation, cells were plated and activated as above but incubated for only 16 h prior to addition of Alamar Blue. Plates were read after 6 h.
As for `COP(=S)(OC)Oc1ccc([N+](=O)[O-])cc1`, the AC50 is 34.6 µM (active).
As to `COc1nn(CSP(=S)(OC)OC)c(=O)s1`, the result was inactive.
As for `O=S(=O)(O)C(F)(F)C(F)(F)C(F)(F)C(F)(F)C(F)(F)C(F)(F)C(F)(F)C(F)(F)F`, the AC50 is 33.9 µM (active) and 35.3 µM (active); the result was inactive.
Take `CCC(C)Nc1c([N+](=O)[O-])cc(C(C)(C)C)cc1[N+](=O)[O-]` (stereo not given): the result was inactive.
As for `CC[C@H](C)[C@H]1O[C@]2(C=C[C@@H]1C)C[C@@H]1C[C@@H](C/C=C(\C)[C@@H](O[C@H]3C[C@H](OC)[C@@H](O[C@H]4C[C@H](OC)[C@@H](O)[C@H](C)O4)[C@H](C)O3)[C@@H](C)/C=C/C=C3\CO[C@@H]4[C@H](O)C(C)=C[C@@H](C(=O)O1)[C@]34O)O2` (tested in a mixture with another compound), the AC50 was 12.6 µM (active).
Same read-out and setting: under `N#Cc1c(Cl)c(Cl)c(Cl)c(C#N)c1Cl` stands 1.89 µM (active).
As for `CNC(=O)Oc1cccc(N=CN(C)C)c1`, the outcome was inactive.
The same measure, in the same setting: under `N#CN` stands “inactive”; under `CCOc1nc(NC)nc(NC(=O)NS(=O)(=O)c2ccccc2C(=O)OC)n1`, “inactive”; under `COc1cc(OC)nc(NC(=O)NS(=O)(=O)c2cc(NC=O)ccc2C(=O)N(C)C)n1`, “inactive”.
Same read-out and setting: under `O=C(Nc1ccccc1)Nc1cnns1` stands “inactive”.
The same measure, in the same setting: as for `CCc1ccc(C(=O)NN(C(=O)c2cc(C)cc(C)c2)C(C)(C)C)cc1`, the entry is “inactive”; as for `O=C(O)CCCOc1ccc(Cl)cc1Cl`, “inactive”; as for `O=C(NC(=O)c1c(F)cccc1F)Nc1ccc(OC(F)(F)C(F)OC(F)(F)F)c(Cl)c1` (stereo not given), “inactive”.
In the case of `C[C@H]1[C@H](c2ccc(Cl)cc2)SC(=O)N1C(=O)NC1CCCCC1`, the result was inactive.
On to `Clc1ccccc1-c1nnc(-c2ccccc2Cl)nn1`, for which the outcome was inactive.
In the case of `[2H]C1([2H])[n+]2ccccc2-c2cccc[n+]2C1([2H])[2H]`, the result was inactive.
Still for that read-out and setting: as for `CCN(CC)C(=O)SCc1ccc(Cl)cc1`, the entry is “inactive”; as for `O=C(O)C(F)(F)C(F)(F)C(F)(F)C(F)(F)C(F)(F)C(F)(F)C(F)(F)F`, “inactive”.
Still for that read-out and setting: as for `COC(=O)c1ccccc1S(=O)(=O)NC(=O)N(C)c1nc(C)nc(OC)n1`, the entry is “inactive”.
Take `COP(=O)(OC)OC=C(Cl)Cl`: the result was inactive.
On to `O=C(O)COc1ccc(Cl)cc1Cl`, for which the outcome was inactive.
In the case of `CC1(c2ccc(Oc3ccccc3)cc2)OC(=O)N(Nc2ccccc2)C1=O` (stereo not given), the result was inactive.
In the case of `CCC(C)(C)C(=O)OC1=C(c2ccc(Cl)cc2Cl)C(=O)OC12CCCCC2`, the half-maximal activity concentration (AC50) is 28 µM (active).
Regarding `CC1(C)C(C=C(Cl)Cl)C1C(=O)OC(C#N)c1ccc(F)c(Oc2ccccc2)c1` (stereo not given), the outcome was inactive.
Same read-out and setting: under `O=[N+]([O-])/N=C1\NCCN1Cc1ccc(Cl)nc1` stands “inactive”; under `COP(=S)(OC)Oc1ccc(SC)c(C)c1`, “inactive”.
In the case of `ClC1C(Cl)C(Cl)C(Cl)C(Cl)C1Cl` (stereo not given), the AC50 is 20 µM (active) and the result was inactive.
On to `Oc1cc(Cl)ccc1Oc1ccc(Cl)cc1Cl`, for which the AC50 was 30 µM (active) and 29.7 µM (active) and 20 µM (active).
Turning to `CNC(=O)/C=C(\C)OP(=O)(OC)OC`, the outcome was inactive.
As to `O=[N+]([O-])c1c(Cl)c(Cl)c(Cl)c(Cl)c1Cl`, the concentration at half-maximal activity (AC50) is 29.9 µM (active).
In the case of `CCOC1Oc2ccc(OS(C)(=O)=O)cc2C1(C)C` (stereo not given), the outcome was inactive.
The same measure, in the same setting: as for `CCCN(CCC)c1c([N+](=O)[O-])cc(C(F)(F)F)cc1[N+](=O)[O-]`, the entry is “inactive”.
`CCC(C)(NC(=O)c1cc(Cl)c(C)c(Cl)c1)C(=O)CCl` (stereo not given): the AC50 is 16.6 µM (active).
In the case of `CC(C)(C)C(O)/C(=C\c1ccc(Cl)cc1Cl)n1cncn1` (stereo not given), the AC50 is 33.2 µM (active).
`CCS(=O)(=O)c1cccnc1S(=O)(=O)NC(=O)Nc1nc(OC)cc(OC)n1`: the outcome was inactive.
Consider `CCOCN(C(=O)CCl)c1c(C)cccc1CC`, for which the result was inactive.
On the same count and under the same terms, under `CC(C)(C)C(O)C(Oc1ccc(Cl)cc1)n1cncn1` (stereo not given) stands “inactive”.

As usually defined, the AC50 is the concentration at which the activity in the assay is half-maximal.
